The text below walks through data of publication PMC4242493, “Sequence specificity incompletely defines the genome-wide occupancy of Myc”.

In all, about 33,000 sequences were measured (“normalized occupancy”: median about 0.075, highest 2% from about 0.095 on). The entries come from a sample that favours the highest values as a whole.

MaxL homodimer, sequence (P61244 whole entry): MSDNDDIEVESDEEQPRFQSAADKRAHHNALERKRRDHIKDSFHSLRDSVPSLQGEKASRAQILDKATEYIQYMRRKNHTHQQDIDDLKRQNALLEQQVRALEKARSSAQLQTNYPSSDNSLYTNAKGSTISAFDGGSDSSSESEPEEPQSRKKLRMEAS

The assay has as its target MaxL homodimer (Homo sapiens, UniProt P61244 1-160). The experiment in a line: universal protein-binding microarray (PBM); PBS-based mixture, 10 nM His-tagged protein dimer, 2% milk, 200 ng/uL BSA, 50 ng/uL salmon testes DNA, 0.02% TX-100; detection with Alexa 488 anti-His antibody;; high values mean tight binding. Particulars: protein: recombinant; tags: C-terminal His-tag (pET21a); chain copies: 2; dsDNA, one strand shown. Summed up:
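A His-tagged protein dimer at 10 nM was incubated on Agilent 4 x 44 K arrays of the 'all 10-mer' universal design, then labelled with 10 ng/μL fluorophore-conjugated anti-His antibody and scanned on a GenePix 4400A. A fluorescence intensity was assigned to each 8-mer. Binding occupancy is each such intensity normalised to that of the highest-ranked one.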
In the case of GCCACCCC, the binding signal came out at 0.0827 normalized occupancy.
As for TAAGGACA, the figure is 0.075 normalized occupancy.
Under CTGTGTGA stands 0.0738 normalized occupancy; under CGTTTAGA, 0.0747 normalized occupancy.
As for AGGCTCAT, the figure is 0.0751 normalized occupancy; as for GGCCACTA, 0.0777 normalized occupancy.
Turning to CAACAATC, the binding signal amounted to 0.0759 normalized occupancy.
As for AACGTTGA, the figure is 0.0764 normalized occupancy; as for CCATGAGA, 0.0896 normalized occupancy.
Turning to ACGTACAG, the binding signal is 0.0776 normalized occupancy.
As for AATGAGGC, the figure is 0.0776 normalized occupancy; as for ACTAGTCA, 0.0755 normalized occupancy; as for AAACACGA, 0.0848 normalized occupancy.
ACCACAGG: the binding signal came to 0.0732 normalized occupancy.
With ATCATGGG, the binding signal amounted to 0.0858 normalized occupancy.
As for ATCGTGAC, the figure is 0.0839 normalized occupancy.
Under CAAGCATC stands 0.0744 normalized occupancy.
As for ACCATGTG, the figure is 0.225 normalized occupancy; as for ATGCTGGC, 0.0864 normalized occupancy; as for CATGTTGA, 0.0943 normalized occupancy.
As for AACCACTA, the binding signal came out at 0.0774 normalized occupancy.
As for AGAACGCG, the binding signal was determined as 0.0788 normalized occupancy.
For ACATGTCC, the binding signal stood at 0.0918 normalized occupancy.
Take CCTTGTCC: the binding signal amounted to 0.0743 normalized occupancy.
As for AGACATGA, the figure is 0.0878 normalized occupancy.
Under ACATGTAA stands 0.0953 normalized occupancy.
Under AACGAGGC stands 0.0809 normalized occupancy; under ATGAGTAC, 0.0839 normalized occupancy; under ACACATCC, 0.0784 normalized occupancy.
As to ACTAACAT, the binding signal amounted to 0.0807 normalized occupancy.
Under ATGAGGGC stands 0.0956 normalized occupancy.
As for AGTAGTAA, the figure is 0.0731 normalized occupancy; as for GTCGTGTA, 0.0822 normalized occupancy; as for ACATGTTA, 0.0993 normalized occupancy.
As for ATGCGTAG, the figure is 0.0832 normalized occupancy.
CTGTGATA: the binding signal came to 0.0741 normalized occupancy.
Under AGGTGTTG stands 0.0828 normalized occupancy; under AGGTGGAC, 0.0775 normalized occupancy; under CAGTTGCA, 0.0721 normalized occupancy.
In the case of GCGTGTCA, the binding signal came out at 0.0867 normalized occupancy.
In the case of ACGCGAAG, the binding signal was 0.0765 normalized occupancy.
In the case of CCGTCTAA, the binding signal amounted to 0.0757 normalized occupancy.
As for ACCTCGTG, the figure is 0.156 normalized occupancy; as for AGTCATGC, 0.096 normalized occupancy; as for CAAGCTGG, 0.0721 normalized occupancy.
As for CCCTAATA, the figure is 0.0744 normalized occupancy; as for AGGCATGG, 0.0974 normalized occupancy.
Under CGCTCGAG stands 0.0757 normalized occupancy; under CAACGTGC, 0.122 normalized occupancy.
On to ATGTGTTG, for which the binding signal turned out to be 0.0905 normalized occupancy.
Take CCGCGCGC: the binding signal was 0.0828 normalized occupancy.
For AATGCCCC, the binding signal was 0.0836 normalized occupancy.
Regarding ATCCCCCC, the binding signal came to 0.0808 normalized occupancy.
As for CCATGCGC, the binding signal is 0.121 normalized occupancy.
Turning to CGGCGTGA, the binding signal worked out at 0.0839 normalized occupancy.
Under GGACGCGA stands 0.0754 normalized occupancy; under CACGAGAC, 0.1 normalized occupancy.
Under ACGTGTTC stands 0.104 normalized occupancy.
Under AGCGTGTA stands 0.0952 normalized occupancy; under AACAGCGA, 0.0748 normalized occupancy.
On to ATGTGTCA, for which the binding signal was determined as 0.101 normalized occupancy.
Under CACGTTTA stands 0.0986 normalized occupancy; under CATGGTAC, 0.0998 normalized occupancy; under ACGCGCTG, 0.077 normalized occupancy.
As for GTGTCGTA, the figure is 0.0815 normalized occupancy; as for TGGGTGAA, 0.0791 normalized occupancy.
Consider CCTTTGTA, for which the binding signal stood at 0.0734 normalized occupancy.
Under AACCACAT stands 0.0973 normalized occupancy; under ACCCCATG, 0.102 normalized occupancy; under CACCTGAC, 0.0973 normalized occupancy.
As for ACACCTGT, the figure is 0.0912 normalized occupancy; as for GTGGACGA, 0.0753 normalized occupancy.
Under AGGAGATG stands 0.0762 normalized occupancy; under CGTAACGC, 0.0778 normalized occupancy; under CAATTAAA, 0.0744 normalized occupancy.
On to CAATGCGG, for which the binding signal came to 0.0873 normalized occupancy.
As for AATGTGCA, the figure is 0.0888 normalized occupancy.
Under ATAAGTAA stands 0.0793 normalized occupancy; under ATGACTTG, 0.0818 normalized occupancy; under ACCTCTAT, 0.0776 normalized occupancy.
Under AATATGAC stands 0.0855 normalized occupancy.
On to ATACGCGC, for which the binding signal is 0.0771 normalized occupancy.
Under AGGCGAGG stands 0.0752 normalized occupancy; under AACCCATA, 0.0815 normalized occupancy.
As for CTCGTGAC, the figure is 0.104 normalized occupancy; as for ACCTAAGT, 0.0745 normalized occupancy.
As for AGCATGAT, the figure is 0.107 normalized occupancy; as for CGACCCTC, 0.0724 normalized occupancy.
For ACCGTACA, the binding signal came to 0.0768 normalized occupancy.
As for ATATGCGC, the figure is 0.085 normalized occupancy; as for GGCATTAC, 0.0758 normalized occupancy; as for ACCCATGG, 0.0853 normalized occupancy.
As to CTCACTTC, the binding signal came out at 0.0734 normalized occupancy.
Under ACCGTGGA stands 0.0797 normalized occupancy.
Consider CACGCTTA, for which the binding signal turned out to be 0.103 normalized occupancy.
Under TTCTCAAA stands 0.0808 normalized occupancy.
Under CTGTGCAA stands 0.0754 normalized occupancy; under CTCCCGAA, 0.0776 normalized occupancy; under AACCATGC, 0.106 normalized occupancy.
As for CTTAACCC, the figure is 0.0738 normalized occupancy.
For the sequence GTTACTTA, the binding signal is 0.0751 normalized occupancy.
As for ACCATTAG, the figure is 0.0781 normalized occupancy; as for TACTTCTA, 0.0754 normalized occupancy.
TAGACCTA: the binding signal turned out to be 0.0731 normalized occupancy.
As for CATGCGCA, the figure is 0.125 normalized occupancy.
As for GACGCGTA, the figure is 0.0737 normalized occupancy; as for ACACGACT, 0.0807 normalized occupancy; as for AGTGTGAC, 0.089 normalized occupancy.
As for ACCTCATA, the figure is 0.0788 normalized occupancy; as for AAGCGTAT, 0.0722 normalized occupancy; as for AGCCCTTG, 0.0731 normalized occupancy.
Consider CATGGCAA, for which the binding signal was 0.0963 normalized occupancy.
TATGTGCA: the binding signal was found to be 0.084 normalized occupancy.
For CGCATGTC, the binding signal was determined as 0.105 normalized occupancy.
Under CTGTTGTA stands 0.0736 normalized occupancy.
As for CCGCGTAA, the figure is 0.0729 normalized occupancy; as for AAGCATGT, 0.0997 normalized occupancy.
As for GTTCCCTA, the figure is 0.0721 normalized occupancy; as for CTAGAAGA, 0.0731 normalized occupancy.
As to ACGTGAGG, the binding signal worked out at 0.0969 normalized occupancy.
As to CACGCAGC, the binding signal amounted to 0.085 normalized occupancy.
In the case of ACTACTAT, the binding signal is 0.0796 normalized occupancy.
As for CAATGTGC, the figure is 0.0924 normalized occupancy.
Under GCGTGCTA stands 0.117 normalized occupancy; under TACATCTA, 0.0787 normalized occupancy.
As for ACGACGTC, the figure is 0.0746 normalized occupancy; as for ACTGCTTC, 0.0747 normalized occupancy; as for CCTGGCTC, 0.0726 normalized occupancy.
For the sequence CCCATGCG, the binding signal stood at 0.138 normalized occupancy.
Under TCTTATCA stands 0.0736 normalized occupancy; under CTGGCACA, 0.0744 normalized occupancy.
Under AAACGTGA stands 0.099 normalized occupancy.
As for ACCGTGTC, the figure is 0.072 normalized occupancy; as for AGTTGCAT, 0.0779 normalized occupancy.
Regarding AAACATAC, the binding signal came out at 0.0888 normalized occupancy.
As for AGTACAGG, the binding signal came out at 0.0787 normalized occupancy.
As for CGTTGAGC, the figure is 0.0723 normalized occupancy; as for AGCAATTC, 0.0722 normalized occupancy; as for AACCACAA, 0.0762 normalized occupancy.
Under CGCGCGTC stands 0.075 normalized occupancy.
As for CTTGTAAC, the figure is 0.0775 normalized occupancy; as for AGTCACAA, 0.0805 normalized occupancy; as for ACGCCTCC, 0.0771 normalized occupancy.
As for TACGCTGA, the binding signal was found to be 0.0736 normalized occupancy.
Under ACACGCAA stands 0.087 normalized occupancy; under ACACGTAT, 0.0833 normalized occupancy; under CACATGTA, 0.147 normalized occupancy.
Under ACCGGTAG stands 0.0719 normalized occupancy.
Under GCCCCACA stands 0.0784 normalized occupancy; under CGCGCGGA, 0.0836 normalized occupancy.
In the case of AACGCGAA, the binding signal amounted to 0.0761 normalized occupancy.
As for CAATCGAC, the binding signal came out at 0.0743 normalized occupancy.
As for CACGCTAG, the figure is 0.0976 normalized occupancy; as for ACCGTGGC, 0.0752 normalized occupancy.
In the case of AACTCTAC, the binding signal worked out at 0.0729 normalized occupancy.
ACGCCACA: the binding signal stood at 0.0778 normalized occupancy.
As for AAAAGGGA, the binding signal amounted to 0.0725 normalized occupancy.
As for AAACGTGG, the figure is 0.123 normalized occupancy.
As for ATACACGC, the figure is 0.102 normalized occupancy; as for GCCCACGA, 0.0823 normalized occupancy; as for ACAGGCAT, 0.0804 normalized occupancy.
Under CGACGTGC stands 0.083 normalized occupancy; under CATGCACG, 0.101 normalized occupancy.
For CATCTTCA, the binding signal came out at 0.0786 normalized occupancy.
On to ATACGCAT, for which the binding signal amounted to 0.0968 normalized occupancy.
For the sequence GATGACAA, the binding signal was 0.0764 normalized occupancy.
Consider GCGCGTTA, for which the binding signal is 0.0795 normalized occupancy.
As for AGGTGGAT, the figure is 0.08 normalized occupancy; as for AACCTACT, 0.074 normalized occupancy; as for CCGTGAAG, 0.0739 normalized occupancy.
Under CGCCCATC stands 0.0733 normalized occupancy; under TAACGTGA, 0.0935 normalized occupancy; under GGGGAACA, 0.081 normalized occupancy.
